Bioassay records (PubChem BioAssay)
Rows were chosen to be rich in hits. Some 4.1% of all compounds tested hit in one or more screens of this group.
DAX1 inh-1 – inhibits human nuclear receptor DAX1 | HEK293 Gal4-DAX1 luciferase reporter, luminescence | AID 504766 | hit rate 0.99% among 340,000 | inhibition, % at 6.75 µM | P51843;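 active = inhibition above the mean over all tested compounds plus 3 SD, cut at about 4.2% in these data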;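 also: 0% = DAX1-transfected cells with DMSO and 100% = empty-vector control cells with DMSO; inhibition shows as a rise in luminescence from relieved DAX1 repression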
DAX1 inh-2 – DAX1 (NR0B1) inhibition, primary screen | HEK293T StAR-luciferase reporter, SF-1/DAX-1 repression relief | inhibition, % at 6.8 µM | hit rate 1.1% among 370,000 | AID 652010;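 active = inhibition above the mean over all tested compounds plus 3 SD, cut at about 3.6% in these data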;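 also: 0% = DAX-1 cells with DMSO and 100% = cells lacking DAX-1 with DMSO; higher inhibition means more luminescence from relief of DAX-1 repression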
hgDAF-12 ag – activates the H. glycines DAF-12 receptor ligand-binding domain; HEK293 GAL4-hgDAF12 UAS-luciferase reporter, agonist luminescence; normalized to butyrate control; activation, % at 6.8 µM; hit rate 1.8% among 370,000; AID 687014;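 active = activation above a cutoff set at the mean of all screened compounds plus 3 SD, cut at about 10% in these data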;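 also: 0% = DMSO wells and 100% = sodium butyrate wells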
PolyA inhibitor – yeast polyadenylation inhibition. S. cerevisiae SKY197-pL101 polyadenylation reporter, beta-gal luminescence; efflux-impaired pdr1/pdr3 knockout yeast; score 100 = 6 SD above DMSO. activity score, % at 12 µM. hit rate 0.02% among 300,000. AID 1875;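 active = lowest replicate activity score at least 50, where 100 means six control SD above control mean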;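 also: yeast exposed to compound for 9 h at 30 °C; higher score means more reporter readthrough which indicates perturbed polyadenylation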
ssDAF12 agonist – S. stercoralis DAF-12 activation, primary screen; HEK293 ssDAF-12/GRIP1 lit1-tk-luc reporter, luminescence; % of 3 µM dafachronic acid response; activation, % at 6.8 µM; hit rate 1% among 370,000; AID 652126;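 active = activation above the mean over all tested compounds plus 3 SD, cut at about 0.9% in these data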;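 also: 0% = DMSO-only wells and 100% = 3 µM delta7-dafachronic acid wells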
hcDAF12 agonist – activates DAF-12 receptor from parasite H. contortus; HEK293 hcDAF-12 lit1-tk-luc reporter, luminescence; 0% DMSO, 100% Δ7-dafachronic acid; activation, % at 6.8 µM; hit rate 1.4% among 370,000; AID 652067;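 active = activation above the mean of all tested compounds plus 3 SD, cut at about 5.5% in these data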;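 also: 100% = response to 3 µM Δ7-dafachronic acid high control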
hgDAF12 conf – hgDAF-12 agonism, confirmation assay; hit rate 80% among 3,300; activation, % at 6.8 µM; HEK293 GAL4-hgDAF12 luciferase reporter, agonist mode; percent of butyrate response; AID 743050; shares compounds with hgDAF-12 ag;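 active = mean activation over triplicate wells above the hit cutoff derived from the earlier primary screen, cut at about 11% in these data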;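 also: 0% = DMSO low control and 100% = 2 mM sodium butyrate high control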
LXR ag 2 – LXR-beta agonism as DAF-12 counter-screen. shares compounds with hgDAF-12 ag. HEK293 Gal4-LXR luciferase reporter, 24 h. activation, % at 6.8 µM. 3,300 tested, under 10 active. AID 743051;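 active = mean activation of the triplicate above a set limit carried over from the primary screen, none filed active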
Target sequence (P55055 whole entry, looked up, the tested form may be a part): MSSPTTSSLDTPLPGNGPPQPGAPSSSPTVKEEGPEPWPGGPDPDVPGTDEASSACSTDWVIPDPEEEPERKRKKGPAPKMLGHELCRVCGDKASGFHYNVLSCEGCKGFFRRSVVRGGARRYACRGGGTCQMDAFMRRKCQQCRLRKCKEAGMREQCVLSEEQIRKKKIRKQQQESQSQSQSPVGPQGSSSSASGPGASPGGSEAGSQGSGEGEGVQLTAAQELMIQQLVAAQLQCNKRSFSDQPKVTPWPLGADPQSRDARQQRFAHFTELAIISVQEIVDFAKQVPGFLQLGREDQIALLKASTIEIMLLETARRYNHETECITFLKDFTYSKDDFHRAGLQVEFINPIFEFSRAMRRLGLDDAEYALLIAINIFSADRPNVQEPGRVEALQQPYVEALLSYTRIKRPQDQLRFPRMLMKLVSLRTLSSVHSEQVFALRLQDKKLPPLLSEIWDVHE
Starred values were filed as active, the others as inactive.

`COc1ccccc1CC(=O)Nc1ccccc1O` gave DAX1 inh-1 0.7, DAX1 inh-2 -0.3, hgDAF-12 ag 3.2, PolyA inhibitor 10.8, ssDAF12 agonist -1.3 and hcDAF12 agonist -0.2.
Screening N/C(=N\N=C\c1ccc(O)c(O)c1)c1nonc1N returned DAX1 inh-1 2.6, DAX1 inh-2 1.1, hgDAF-12 ag 15.3*, PolyA inhibitor -18.2, ssDAF12 agonist 0.1, hcDAF12 agonist 2.4, hgDAF12 conf 6.5 and LXR ag 2 0.2.
`CC(C)Cc1nnc(NC(=O)CCC(=O)N2CCCCC2)s1` gave DAX1 inh-1 -0.1, DAX1 inh-2 -0.4, hgDAF-12 ag -0.6, PolyA inhibitor -3.4, ssDAF12 agonist -1.1 and hcDAF12 agonist 4.1.
For O=C(Nc1ncccc1O)c1ccc(S(=O)(=O)NCc2ccco2)cc1 the results were DAX1 inh-1 3.9, DAX1 inh-2 4.3*, hgDAF-12 ag 21.3*, ssDAF12 agonist -0.3, hcDAF12 agonist 0.1, hgDAF12 conf 20.2* and LXR ag 2 0.1.
CCOC(=O)c1[nH]c(C)c(C(=O)OCc2ccc(C)cc2)c1C was read as DAX1 inh-1 -1.6, DAX1 inh-2 -0.3, hgDAF-12 ag -0.5, PolyA inhibitor -6.6, ssDAF12 agonist -1.0 and hcDAF12 agonist 1.2.
`CC(C)(C)c1ccc(C(=O)Nc2cccc([N+](=O)[O-])c2)cc1` gave DAX1 inh-1 1.6, DAX1 inh-2 3.2, hgDAF-12 ag 14.0*, PolyA inhibitor 2.1, ssDAF12 agonist -0.1, hcDAF12 agonist 2.7, hgDAF12 conf 13.9* and LXR ag 2 0.5.
